Screen size: about 11,000 compounds; about 310 (2.8%) were called active. This is one part of a sample in which actives are shown more often than they occur. No stated cut-off is given here; in the data, active means activity change below about -85%; inactive means the rest.
These compounds were tested on intestinal alkaline phosphatase [Mus musculus] (assay: mouse intestinal phosphatase enzyme activation – biochemical, luminescence, single concentration, confirmation (AID 434970)). Conditions: purified mouse IAP, CDP-Star luminescence, 30 min, at 10 µM; activation factor: measured here: IAP activation factor, stronger effect = higher value; activity change, negative = activation: stronger effect = lower value.
With `Cc1cc(C)cc(NC(=S)NC2CC3CCCC(C2)N3Cc2cccs2)c1` (stereo not given) the activation factor was 2.5 and the activity change, negative = activation was -150% (active).
In the case of `CCOC(=O)c1ccc(N2C(=O)CC(N3CC=C(c4ccc(F)cc4)CC3)C2=O)cc1` (stereo not given), the activation factor is reported as 0.996 and the activity change, negative = activation is reported as 0.45% (inactive).
`Cc1nc2cc(F)ccc2n1C1CCN(Cc2nnnn2CCc2ccccc2)CC1` was tested, and the activation factor was 1.13 and the activity change, negative = activation was -13.2% (inactive).
`Cc1ccc(CN2C3CCCC2CC(NC(=S)NCc2ccccc2)C3)cc1` (stereo not given) was tested, and the activation factor was 2.88 and the activity change, negative = activation was -188% (active).
For `CC1(C)CSC(Nc2ccc(F)c(Cl)c2)=N1`, the activation factor was 0.924 and the activity change, negative = activation was 7.6% (inactive).
`CSc1ccc(C(=O)C(C)(C)N2CCOCC2)cc1` was tested, and the activation factor was 0.965 and the activity change, negative = activation was 3.5% (inactive).
For `O=[N+]([O-])c1cc(S(=O)(=O)c2ccc(O)c([N+](=O)[O-])c2)ccc1O`, the activation factor was 0.471 and the activity change, negative = activation was 52.9% (inactive).
In the case of `CCc1ccc(N2C(=O)NC(=O)C(Cc3ccc(OC)cc3OC)C2=O)cc1` (stereo not given), the activation factor is reported as 1.06 and the activity change, negative = activation is reported as -5.6% (inactive).
`CC(CO)(CO)N=Cc1c(O)n(-c2cccc3ccccc23)c(=O)[nH]c1=O` was tested, and the activation factor was 1.12 and the activity change, negative = activation was -12.2% (inactive).
With `Cc1cc(NC(=O)COC(=O)c2c(C)nn(Cc3ccccc3)c2Cl)no1` the activation factor was 0.971 and the activity change, negative = activation was 2.9% (inactive).
`COc1ccc(-n2c(=O)[nH]c3ccccc3c2=O)c(OC)c1` was tested, and the activation factor was 1.08 and the activity change, negative = activation was -7.55% (inactive).
In the case of `COc1ccc(P2(=O)Nc3ccccc3N2)cc1`, the activation factor is reported as 0.951 and the activity change, negative = activation is reported as 4.95% (inactive).
For `CN1CCN(Cc2cc(C(C)(C)C)c(O)c(C(C)(C)C)c2)CC1`, the activation factor was 0.944 and the activity change, negative = activation was 5.6% (inactive).
With `Cc1ccc(CN2C3CCCC2CC(NC(=O)Nc2cccc(F)c2)C3)cc1` (stereo not given) the activation factor was 4.48 and the activity change, negative = activation was -348% (active).
For `O=C(Cc1ccccc1)Oc1ccccc1N1C(=O)CCC1=O`, the activation factor was 1.07 and the activity change, negative = activation was -7.1% (inactive).
For `Clc1ccc(C(c2ccc(Cl)cc2)n2cc[n+](CC(OCc3ccc(Cl)cc3Cl)c3ccc(Cl)cc3Cl)c2)cc1` (stereo not given), the activation factor was 31 and the activity change, negative = activation was -3000% (active).
For `O=C(Cn1cnc2ccccc2c1=O)NCCC(=O)N1CCC2(CC1)OCCO2`, the activation factor was 1.09 and the activity change, negative = activation was -9.25% (inactive).
For `CCOc1ccc2nc(N3CCC(C(=O)N4CCC5(CC4)OCCO5)CC3)sc2c1`, the activation factor was 0.97 and the activity change, negative = activation was 3% (inactive).
In the case of `CCOC(=O)c1c(-n2c(C)cc(C=C3C(=O)NC(=S)NC3=O)c2C)sc2c1CCCC2`, the activation factor is reported as 0.649 and the activity change, negative = activation is reported as 35.1% (inactive).
In the case of `CCOP(=O)(C(NC(=O)c1ccccc1Cl)=C(Cl)Cl)c1ccccc1` (stereo not given), the activation factor is reported as 1.07 and the activity change, negative = activation is reported as -6.55% (inactive).
